Test results taken from PubChem BioAssay (NCATS).
Inconclusive results are not listed. A call without a number means that no potency is given here. Calls of active or inactive are those of the source. Calls follow the shape of the dose curve; as a rule, active = well fitted inhibition curve with a large enough effect; inconclusive = small, poorly fitted or top-dose-only effect; inactive = flat fitted curve, though single readings scatter.

target: Calcium and integrin-binding protein 1 (Homo sapiens) (UniProt Q99828); experiment: Primary qHTS for Identification of Calcium Integrin Binding Protein 1 (CIB1) Competitor (AID 1508620); details: CIB1-GST / FITC-alphaIIb peptide fluorescence polarization; series mostly up to 114 µM; also: top concentration of the series differs between compounds
Sequence (Q99828 whole entry, looked up): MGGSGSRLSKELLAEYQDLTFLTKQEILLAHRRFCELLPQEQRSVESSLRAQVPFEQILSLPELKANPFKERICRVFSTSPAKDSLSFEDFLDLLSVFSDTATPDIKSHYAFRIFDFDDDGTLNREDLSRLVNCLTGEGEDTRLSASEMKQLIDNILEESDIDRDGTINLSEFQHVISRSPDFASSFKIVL
In short: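 Fluorescence polarization competition: GST-tagged CIB1 (1 uM final) preincubated with compound 15 min at room temperature, then FITC-labelled alphaIIb peptide (100 nM final) added. After 15 min at room temperature, polarization read at Ex 480/Em 540.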

SMILES	Potency	activity change, negative = inhibition
COc1ccc(CNC(=O)c2sc3nc(C)cc(C)c3c2N)cc1	inactive	–
C=CC(C)(C)c1[nH]c2cc3c(cc2c1CC1NC(=O)C2CCCN2C1=O)C=CC(C)(C)O3 (stereo not given)	inactive	–
C=C1C(=O)O[C@@H]2[C@H]1CCC(C)=C1CCC(=O)O[C@]12C	inactive	–
CCC(C)C(=O)OC1CC(O)C23C4OCC5(C(O)CC2C1(C)C(O)O4)C3C(=O)CC1(C)C(c2ccoc2)CC2OC215 (stereo not given)	inactive	–
CC1=CC(=O)[C@H]2C(C)(C)CCC[C@]2(C)[C@@]1(O)CO	inactive	–
C=C(C)C1CCC2(C(=O)O[C@@H]3O[C@H](CO[C@@H]4O[C@H](CO)[C@@H](O)[C@H](O)[C@H]4O)[C@@H](O)[C@H](O[C@@H]4O[C@@H](C)[C@H](O)[C@@H](O)[C@H]4O)[C@H]3O)CCC3(C(=O)O)C(CCC4C5(C)CCC(O)C(C)(C)C5CCC43C)C12 (stereo not given in full)	inactive	–
C=CC1C(OC2OC(CO)C(O)C(O)C2O)OC=C(C(=O)OC)C1CC1CC(=O)CC(CCc2ccc(O)cc2)O1 (stereo not given)	inactive	–
CC[C@@](C)(Nc1ccnc(-c2c[nH]c3ncccc23)n1)C(=O)NCC(F)(F)F	inactive	–
CC1CC[C@]2(C(=O)O)CC[C@]3(C(=O)O)C(=CCC4[C@@]5(C)CC[C@H](O[C@@H]6O[C@H](CO)[C@@H](O)[C@H](O)[C@H]6O)C(C)(C)C5CC[C@]43C)C2C1C (stereo not given in full)	inactive	–
COc1ccc(C(O)C(C)OC2OC(CO)C(O)C(O)C2O)cc1 (stereo not given)	inactive	–
O=C(Nc1ccc(S(=O)(=O)C(F)(F)F)cc1)C1=CCN(c2ncccc2C(F)(F)F)CC1	inactive	–
Cc1cc(Nc2ccc(NC(=O)c3ccc(Nc4ccnc5ccccc45)cc3)cc2)nc(N)n1	inactive	–
C=C[C@H]1[C@H](O[C@@H]2O[C@H](CO)[C@@H](O)[C@H](O)[C@H]2O)OC=C(C(=O)OC)[C@H]1C[C@@H]1c2cc(O)c(O)cc2CCN1C(C)=O	inactive	–
CC(=O)c1cc(C(=O)N[C@@H](C)Cn2ccc(-c3ccc(C#N)c(Cl)c3)n2)[nH]n1	inactive	–
CC[C@H]1OC(=O)[C@](C)(F)C(=O)[C@H](C)[C@@H](O[C@@H]2O[C@H](C)C[C@H](N(C)C)[C@H]2O)[C@](C)(OC)C[C@@H](C)C(=O)[C@@H](C)[C@H]2N(CCCCn3cc(-c4cccc(N)c4)nn3)C(=O)O[C@]12C	inactive	–
Cc1[nH]c2ccccc2c1C1=C(NCCc2ccc(F)cc2)C(=O)N(C)C1=O	inactive	–
CO[C@@H](C)Cn1c(=O)n(C)c2cnc3ccc(-c4cncc(C(C)(C)O)c4)cc3c21	inactive	–
CC(C)=CCC/C(C)=C/Cc1ccc(O)c(C2OC(=O)c3cc(C(=O)O)cc(O)c32)c1O (stereo not given)	inactive	–
CC(C)(C)NS(=O)(=O)c1cncc(-c2cc(F)c3nc(N)nn3c2)c1	inactive	–
COc1ccc(-c2ccc(-c3cn(C(=O)N4CCCCC4c4ccccc4)nn3)cc2)cc1 (stereo not given)	inactive	–

SMILES	Potency	activity change, negative = inhibition
C[C@@H]1O[C@@H](O[C@H]2[C@H](O[C@H]3CC[C@@]4(C)C(CC[C@]5(C)C4CC=C4[C@@H]6CC(C)(C)CC[C@]6(C(=O)O[C@@H]6OC[C@H](O)[C@H](O)[C@H]6O[C@@H]6O[C@@H](C)[C@H](O[C@@H]7O[C@H](CO)[C@@H](O)[C@H](O)[C@H]7O)[C@H](O)[C@H]6O)[C@H](O)C[C@]45C)C3(C)C)O[C@H](CO)[C@@H](O[C@@H]3OC[C@@H](O)[C@H](O)[C@H]3O)[C@@H]2O)[C@H](O)[C@H](O)[C@H]1O (stereo not given in full)	–	-1.57% [at 12.4 µM] (inactive)
CSc1ccc(C(=O)N[C@@H]2CCCC[C@@H]2NC(=O)CNC(=O)c2cc(C(F)(F)F)ccc2NC(=O)NC(C)C)cc1	inactive	–
Oc1ccc2nc(CN3CCC(Cc4ccccc4F)CC3)[nH]c2c1	inactive	–
COc1ccc(C(=O)Nc2ncc(-c3ccc(C(=O)O)cc3)s2)cc1	inactive	–
COc1ccc(C2COc3cc(O)ccc3C2)c(O)c1 (stereo not given)	inactive	–
OC/C=C/c1ccc(O[C@@H]2O[C@H](CO)[C@@H](O)[C@H](O)[C@H]2O)cc1	inactive	–
CC(C)CC1NC(=O)C2CC3(O)c4ccccc4NC3N2C1=O (stereo not given)	inactive	–
C=C1C(=O)O[C@H](CCC)[C@H]1C(=O)O	inactive	–
C/C=C/c1ccc(O[C@@H]2O[C@H](CO)[C@@H](O)[C@H](O)[C@H]2O)c(OC)c1	inactive	–
Cc1nc2ccc(Oc3ccc(F)cc3)cc2c(=O)n1C[C@H]1CCCN(C(C)C)C1	inactive	–
Cc1ccc(S(=O)(=O)n2ccc(-c3c(-c4ccc(Cl)cc4)noc3C)n2)cc1	inactive	–
COC(=O)Cc1cc2c(c([N+](=O)[O-])c1)N(C(=O)CC[C@H](N)C(=O)O)CC2	inactive	–
COc1c2c(c(C)c3c1C(=O)OC3)OC1(C)CC(O)C(C(C)(C)O)C(C)(CCC(=O)O)C1C2 (stereo not given)	inactive	–
O=C(NCc1cccc(O)c1)c1cc2cc(F)ccc2[nH]1	inactive	–
CCCn1c(=O)c2[nH]c(-c3ccc(OCC(=O)O)cc3)nc2n(CCC)c1=O	inactive	–
CNS(=O)(=O)c1ccccc1Nc1nc(Nc2ccc(N3CCN(C)CC3)cc2OC)ncc1Cl	inactive	–
C=C1C(=O)OC2CC3(C)C(CC12)C(C)=CC(O)C3OC(C)=O (stereo not given)	inactive	–
Cc1c(C(=O)N2CCOc3ccc(-c4ccc(N)nc4)cc3C2)ccc(S(C)(=O)=O)c1F	inactive	–
C[C@@H]1C(=O)O[C@H]2C[C@]34[C@H]5C[C@@H](C(C)(C)C)[C@]36[C@@H](OC(=O)[C@H]6O)O[C@]4(C(=O)O5)[C@]21O	inactive	–
O=C(Nc1c(-c2cccs2)nc2ccccn12)c1ccc(Cl)cc1	inactive	–
